About 5,100 (32%) of roughly 16,000 compounds were called active. Not shown: some 25% with an inconclusive outcome. Calls come from the whole dose curve; as a rule, active = well fitted curve in the direction sought with a large enough effect; inconclusive = small, poorly fitted or top-dose-only effect, or effect the other way; inactive = no such curve, though single readings can be large or run the other way. The list shows a part of the results.
target: Cytochrome P450 3A4 (Homo sapiens) (UniProt P08684); experiment: Cytochrome panel assay with activity outcomes; settings: recombinant CYP, pro-luciferin dealkylation, luminescence, p450-cyp3a4; series mostly up to 57.1 µM
Sequence (P08684 whole entry, looked up): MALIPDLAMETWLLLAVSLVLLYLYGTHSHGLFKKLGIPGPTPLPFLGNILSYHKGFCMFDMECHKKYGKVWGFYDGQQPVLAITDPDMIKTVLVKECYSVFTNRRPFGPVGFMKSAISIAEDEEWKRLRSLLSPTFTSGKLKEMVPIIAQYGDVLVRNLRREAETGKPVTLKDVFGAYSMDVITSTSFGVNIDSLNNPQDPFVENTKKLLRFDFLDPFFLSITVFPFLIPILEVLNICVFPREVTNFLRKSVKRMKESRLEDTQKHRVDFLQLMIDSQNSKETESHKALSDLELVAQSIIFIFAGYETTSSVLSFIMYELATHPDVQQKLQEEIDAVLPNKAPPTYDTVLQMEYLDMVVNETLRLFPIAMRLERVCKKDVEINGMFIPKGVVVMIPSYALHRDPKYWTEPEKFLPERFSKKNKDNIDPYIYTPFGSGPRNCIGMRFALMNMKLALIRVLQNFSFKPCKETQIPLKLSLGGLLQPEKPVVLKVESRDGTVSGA
% is set by controls: 0 for no effect and ±100 for the full control effect.

Row | Structure (SMILES) | AC50 | activity, negative = inhibition
1 | COc1cccc(Nc2ncc3nc(-c4ccccc4)c(=O)n(Cc4cccs4)c3n2)c1 | inactive | 
2 | c1ccc2c(NC3CC3)nc(-c3ccoc3)nc2c1 | 3.98 µM (active) | 
3 | Cc1nc2cnc(Oc3ccccc3)nc2n(Cc2cccs2)c1=O | 10 µM (active) | 
4 | CSC1=N/C(=C\c2ccc(Br)o2)C(=O)S1 |  | -3.65% [at 11.4 µM] (inactive)
5 | CCn1c(SCC(=O)NC2CCCCC2)nnc1-c1cc2cccc(OC)c2o1 | 10 µM (active) | 
6 | C/C(CCN1CCCCc2nc(C)c(C)cc21)=N\O[C@@H](C)CN1CCCCc2nc(C)c(C)cc21 | 3.98 µM (active) | 
7 | O=C(O)c1ccc(S(=O)(=O)N=Nc2c(O)[nH]c3ccccc23)cc1 |  | 14.3% [at 11.4 µM] (inactive)
8 | CC(Sc1nc(NCc2ccccc2)nc(N(C)C)n1)C(=O)Nc1ccccc1 (configuration not stated) |  | -9.99% [at 2.29 µM] (inactive)
9 | CCSc1nnc(NC(=O)Cc2ccccc2OC)s1 | inactive | 
10 | COc1cccc(Nc2ncc3nc(C)c(=O)n(-c4ccccc4)c3n2)c1 | 15.8 µM (active) | 
11 | CCN1CCC[C@H]1CNC(=O)c1cc(S(N)(=O)=O)ccc1OC | inactive | 
12 | Cc1cc(C(=O)Nc2c(C)n(C)n(-c3ccccc3)c2=O)c2ccccc2n1 | inactive | 
13 | CSCC[C@@H]1NC(=O)C/C=C\[C@@H](C)COC(=O)[C@@H](C)COC1=O |  | -21.5% [at 11.4 µM] (inactive)
14 | CC(C)C[C@H](NC(=O)[C@@H](O)[C@@H](N)Cc1ccccc1)C(=O)O | inactive | 
15 | COc1ccccc1NC(=O)CN1CCN(c2ccccc2F)CC1 | inactive | 
16 | CC1CN(C(=S)NC(=O)c2ccc([N+](=O)[O-])cc2)CC(C)O1 (configuration not stated) |  | 2.57% [at 2.29 µM] (inactive)
17 | CC(C)(C)c1ccc(OCC(=O)N/N=C/c2cc(Br)ccc2OC(=O)c2ccco2)cc1 | inactive | 
18 | N[C@H](C(=O)O)c1cccc(O)c1 | inactive | 
19 | Cc1ccc2nc(Cc3ccc(N)cc3)[nH]c2c1 | 1.78 µM (active) | 
20 | CN1[C@H](CC(=O)c2ccccc2)CCC[C@H]1C[C@H](O)c1ccccc1 | inactive | 
21 | O=C(NNC(=O)c1ccccc1-n1cccc1)c1ccccc1 | inactive | 
22 | COc1ccccc1Nc1nc(-c2sc(NC(=O)c3ccc([N+](=O)[O-])cc3)nc2C)cs1 | 8.91 µM (active) | 
23 | CC(C)(CO[C@H]1C[C@H]2CC[C@@]1(C)C2(C)C)[N+](=O)[O-] |  | -5.92% [at 11.4 µM] (inactive)

Row | Structure (SMILES) | AC50 | activity, negative = inhibition
24 | C[C@@H](CCc1ccccc1)NC[C@H](O)c1ccc(O)c(C(N)=O)c1 | inactive | 
25 | O=C(c1csnn1)N1CCC2(CCCN(c3ccc(-c4ccccc4)cc3)C2)CC1 | 7.94 µM (active) | 
26 | C/C(CCN1CCCc2nc(C)c(C)cc21)=N\OC[C@@H](O)COCc1ccco1 | 3.98 µM (active) | 
27 | O=c1cc(CF)[nH]c(=S)[nH]1 |  | -8.49% [at 11.4 µM] (inactive)
28 | CN(C)CCn1nnnc1SCC1=C(C(=O)O)N2C(=O)[C@@H](NC(=O)Cc3csc(N)n3)[C@@H]2SC1 | inactive | 
29 | CN1CCN(c2ccnc(-c3cccc(NS(C)(=O)=O)c3)n2)CC1 | 25.1 µM (active) | 
30 | COc1ccc2c3c([nH]c2c1)[C@H]1C[C@@H]2[C@@H](C[C@@H](O)[C@H](OC)[C@H]2C(=O)O)CN1CC3 |  | -4.43% [at 11.4 µM] (inactive)
31 | COc1ccc(N2C(=O)CCC(C(=O)O)C2c2ccc(F)cc2)cc1 (configuration not stated) | inactive | 
32 | CCCCCCc1c(C[C@H](N)C(=O)O)o[nH]c1=O | inactive | 
33 | COCCNC(=O)c1sc2nc(-c3ccccc3)cn2c1C | inactive | 
34 | CN(Cc1ccco1)c1ncncc1-c1ccc2c(c1)OCO2 | 1.26 µM (active) | 
35 | O=C1[C@H]2[C@H]3[C@H](O)[C@H](O)C/C(=N/OCc4ccccc4)[C@H]3CC[C@@H]2C(=O)N1Cc1ccc2c(c1)OCO2 | 1 µM (active) | 
36 | O=S(=O)(c1ccccc1)N1CCC[C@@]2(CCN(C(c3ccccc3)c3ccccc3)C2)C1 | 3.16 µM (active) | 
37 | O=C(O)c1cc2cc(OCc3ccccc3)ccc2[nH]1 | inactive | 
38 | CC(C)[C@H]1C(=O)C(C(N)=O)=C(O)[C@]2(O)C(=O)C3=C(O)c4c(O)ccc(N(C)C)c4C[C@H]3C[C@@H]12 | inactive | 
39 | CC(=O)c1cccc(NC(=O)c2csc(-n3nc(C)cc3C(F)(F)F)n2)c1 | 10 µM (active) | 
40 | CCCCCNCc1cccc(Br)c1 | inactive | 
41 | COc1ccc(-c2ccc(=O)n(CC(=O)Nc3nnc(C(C)C)s3)n2)cc1OC | inactive | 
42 | COc1ccc(-n2c(=O)c(-c3cn(C)c4ccccc34)nc3cnc(OC)nc32)cc1 | 1.58 µM (active) | 
43 | O=c1cnc2cnc(Oc3cccc(Cl)c3)nc2n1C[C@H]1CCCO1 | inactive | 
44 | O=C(c1cnccn1)N1CCC[C@@]2(CCN(Cc3cc(C(F)(F)F)cc(C(F)(F)F)c3)C2)C1 | 7.94 µM (active) | 
45 | CCc1ccc(NC(=O)Cn2nc(C(F)(F)F)c3c2CCC3)cc1 | 12.6 µM (active) | 
46 | CC/C(O)=C(\C#N)c1nnc2n1CCCCC2 | inactive | 

Row | Structure (SMILES) | AC50 | activity, negative = inhibition
47 | C[C@@H]1/C=C\CC(=O)OC[C@H](C)C(=O)N[C@@H](C)C(=O)OC1 |  | -13.1% [at 11.4 µM] (inactive)
48 | O=C(c1cnccn1)N1CCC[C@@]2(CCN(c3ccccc3)C2)C1 | 7.94 µM (active) | 
49 | Clc1ccccc1C(Nc1ncccn1)Nc1ncccn1 |  | 4.33% [at 11.4 µM] (inactive)
50 | COC(=O)[C@@]1(Cc2ccc(F)cc2)[C@@H]2[C@@H](CC(=O)[C@H]2CC(=O)C(=O)N2CCCC2)CN1C(=O)c1ccccc1 | 1.58 µM (active) | 
51 | Cc1cccc(-n2c(=O)c3c(n4cnnc24)-c2ccccc2CC32CCCCC2)c1 |  | -17.5% [at 2.29 µM] (inactive)
52 | Cc1ccc(C)c(NC(=O)C2C3CCCC2C3c2ccccc2)c1 (configuration not stated) | inactive | 
53 | C[C@@H]1CCCC(CC(=O)O)(CC(=O)O)C1 |  | -9.8% [at 11.4 µM] (inactive)
54 | CC1CCCC(C)N1CC(O)COCC1COc2ccccc2O1 (configuration not stated) | inactive | 
55 | Cc1cc(C)n(-c2nnc(C)n2/N=C/c2ccccc2OCc2ccccc2Cl)n1 | 2.24 µM (active) | 
56 | O=c1c(-c2cc(F)cc(F)c2)nc2cnc(N3CCNCC3)nc2n1Cc1cccs1 | 10 µM (active) | 
57 | C[N+](C)(C)CCCCCC[N+](C)(C)C | inactive | 
58 | O=S(=O)(c1ccccc1)N1CCC2(CCN(Cc3nccs3)CC2)CC1 | inactive | 
59 | COc1ccc(N(CC(=O)N/N=C/c2cccs2)S(=O)(=O)c2ccc(OC)c(OC)c2)cc1 | 1.12 µM (active) | 
60 | O=C(NCC1CCCO1)C(c1cccnc1)N(C(=O)Cc1cccs1)c1ccccc1 (configuration not stated) | 3.98 µM (active) | 
61 | COc1ccc(C(=O)Nc2cc(C(C)=O)c(/C=C/N(C)C)oc2=O)cc1 | inactive | 
62 | O=C(Cn1ccc(=O)[nH]c1=O)Nc1ccc(C(=O)O)c(O)c1 |  | -4.95% [at 11.4 µM] (inactive)
63 | COc1cccc2c1C(=N)c1c(O)c3c(c(O)c1C2=O)C[C@](O)(C(C)=O)C[C@@H]3O[C@H]1C[C@H](N)[C@@H](O)[C@H](C)O1 |  | -16% [at 11.4 µM] (inactive)
64 | CCCCNC(=O)C1CC(=O)N(c2ccc(OC)cc2)C1c1ccc(OC)cc1 (configuration not stated) |  | 3.58% [at 2.29 µM] (inactive)
65 | CCn1c(-c2ccccc2Cl)nn(CC(=O)Nc2ccccc2OC)c1=S | 12.6 µM (active) | 
66 | O=C(Cc1ccc2c(c1)CCCC2)Nc1ccccc1Br | inactive | 
67 | CC1=NN(c2ccc(S(=O)(=O)O)cc2)C(=O)/C1=C\c1ccc(Cl)cc1 |  | 2.74% [at 11.4 µM] (inactive)
68 | Nc1ncc(-c2ccccc2)n1CC1CCCO1 (configuration not stated) | 7.08 µM (active) | 
69 | c1ccc(CNc2ccnc(-c3cccnc3)n2)cc1 | 0.631 µM (active) | 

Row | Structure (SMILES) | AC50 | activity, negative = inhibition
70 | O=C(O)c1nn(-c2ccccc2)nc1-c1nn(-c2ccccc2)nc1C(=O)O | inactive | 
71 | N#Cc1nc(COc2ccccc2Cl)oc1NCc1ccco1 | 5.01 µM (active) | 
72 | COc1ccc2[nH]cc(CCNc3ncncc3-c3ccccc3Cl)c2c1 | 0.398 µM (active) | 
73 | CN(C)CC(O)COc1cccc(OCC(O)CN(C)C)c1 (configuration not stated) | inactive | 
74 | Cc1cccc(-n2c(Cn3nc(C)c([N+](=O)[O-])c3C)n[nH]c2=S)c1 |  | -17% [at 2.29 µM] (inactive)
75 | CCOC(=O)c1[nH]c2cc3c(cc2c1NC(=O)CN1CCC2(CC1)OCCO2)OCO3 | inactive | 
76 | O=P(Cc1cc[n+]([O-])cc1)(c1ccccc1)c1ccccc1 | 14.1 µM (active) | 
77 | c1ccc(-c2nc(CSc3n[nH]c(-c4cccs4)n3)cs2)cc1 | 6.31 µM (active) | 
78 | CC1=NN(c2ccccc2)C(=O)/C1=C\N1CC(C)OC(C)C1 (configuration not stated) | inactive | 
79 | CC(C)(C)N(NC(=O)Nc1ccc(Cl)c(Cl)c1)C(=O)c1ccccc1 | 14.1 µM (active) | 
80 | CC(=O)Nc1ccc(S(=O)(=O)NCCc2ccc(F)cc2)cc1 |  | -13.3% [at 2.29 µM] (inactive)
81 | NCCCc1ccc2oc3ccccc3c2c1 |  | 0.505% [at 11.4 µM] (inactive)
82 | CCCNC(=O)OC[C@@H]1O[C@H](c2ccccc2)C=C[C@@H]1Oc1ccc(OC)cc1 | 3.98 µM (active) | 
83 | O=C(Cn1cnc2ccccc2c1=O)Nc1nnc(SCc2ccccc2)s1 | inactive | 
84 | O=C1c2ccccc2C(=O)N1CC(=O)N1c2ccccc2CCc2ccccc21 | 12.6 µM (active) | 
85 | O=C(O)CCC(=O)N1CCc2cc(S(=O)(=O)N3CCCCC3)ccc21 | inactive | 
86 | CN(C)c1ccc(-c2cncnc2N(C)Cc2ccco2)cc1 | 0.631 µM (active) | 
87 | O=C(c1cccc(F)c1)N1CCC[C@@]2(CCN(Cc3nccs3)C2)C1 | 7.94 µM (active) | 
88 | COc1ccc(C(=O)N/N=C/c2cccc3cccnc23)cc1 | 22.4 µM (active) | 
89 | O=c1c(-c2ccc(Cl)cc2)nc2cnc(N3CCNCC3)nc2n1Cc1cccs1 | 5.01 µM (active) | 
90 | COc1cccc(-c2cncnc2NCCc2cnc[nH]2)c1 | 0.631 µM (active) | 
91 | COc1cccc(N2CCN(C(=S)Nc3cccc(C)c3)CC2)c1 | 3.55 µM (active) | 
92 | Cc1ccc(-c2nn3c(C)nnc3c3ccccc23)cc1S(=O)(=O)NCCN1CCOCC1 | 8.91 µM (active) | 

— PubChem BioAssay AID1851 (National Center for Advancing Translational Sciences (NCATS), 2009)
